Test results reported in PubChem BioAssay (Tox21).
Records with an inconclusive call do not appear. Activity calls are given as the source filed them. Unless noted, calls follow the shape of the dose curve; as a rule, active = well fitted curve in the direction sought with a large enough effect in the repeat runs; inconclusive = weak or mixed curves; inactive = no such curve, though single readings can be large; an effect the other way counts as inactive or inconclusive.

Assays:
[1] = qHTS assay to identify small molecule antagonists of the androgen receptor (AR) signaling pathway using the MDA cell line in the presence of 0.5 nM R1881 - cell viability counter screen (AID 1259242); also: nearly all actives have a fitted effect of over 45% in size
In short: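 Human breast carcinoma MDA-kb2 cells, cultured without CO2, receive compounds alongside 0.5 nM (final) R1881 agonist. After 16 hr at 37C, viability is taken as live-cell protease signal.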

[2] = qHTS assay to identify small molecule HDAC inhibitors (AID 1259364);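 also: wild-type HCT-116 cells with endogenous class I/II HDAC activity; top concentration of the series differs between compounds; nearly all actives have a fitted effect of over 45% in size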
In short: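 After a 2 hr compound incubation (37C, 5% CO2), HCT-116 cells seeded at 1,500/well the day before received HDAC-Glo reagent; signal read as luminescence after 30 min at room temperature.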

[3] = qHTS assay to identify small molecule HDAC inhibitors - cell viability counter screen (AID 1259365); also: series mostly up to about 92 µM; nearly all actives have a fitted effect of over 50% in size
In short: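 HCT-116 (wild type), 1,500 cells/well, overnight 37C/5% CO2; compound in DMSO 2hr; CellTiter-Glo 30min RT; luminescence read.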

[4] = qHTS assay to identify small molecule agonists of the sonic hedgehog signaling (Shh) pathway - cell viability counter screen (AID 1259366); also: nearly all actives have a fitted effect of over 50% in size
In short: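 CellTiter-Fluor fluorescence read-out, 1 hr at 37C, added after 23hr compound exposure. Cells: 3T3 Gli1-Luc, an NIH/3T3 clone with stably integrated Gli1-Luc reporter, plated 4hr before compound.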

[5] = qHTS assay to identify small molecule antagonists of the sonic hedgehog signaling (Shh) pathway - cell viability counter screen (AID 1259367); also: nearly all actives have a fitted effect of over 55% in size
In short: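 Tox21 library chemicals were tested on a Gli1-Luc NIH/3T3 clone (2,000 cells/well) stimulated by conditioned medium; viability was quantified as fluorescence from CellTiter-Fluor reagent added at 23 hr.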

[6] = qHTS assay to identify small molecule agonists of the sonic hedgehog signaling (Shh) pathway (AID 1259368; calls by dose curve;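 also: NIH/3T3-derived 3T3Gli1-Luc cells carrying a stable Gli1-driven firefly luciferase reporter; series mostly up to about 92 µM; nearly all actives have a fitted effect of over 15% in size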)
In short: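 Stable NIH/3T3 Gli1-Luc reporter clone; 24 hr cpd exposure after a 4 hr settling period; luminescence endpoint.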

[7] = qHTS assay to identify small molecule antagonists of the sonic hedgehog signaling (Shh) pathway (AID 1259369; calls by dose curve; also: nearly all actives have a fitted effect of over 45% in size; also: potency is read from the fitted curve at half-maximal effect)
In short: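 Gli1 transcriptional reporter (firefly Luc) in NIH/3T3 background, conditioned-medium activated. 24hr exposure, luminescence endpoint.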

[8] = target: Estrogen receptor beta (Homo sapiens) (UniProt Q92731); assay: qHTS assay to identify small molecule agonists of the estrogen receptor beta (ER-beta) signaling pathway (AID 1259377; active = well fitted activation curve with a large enough effect in the signal ratio in the repeat runs, not every such curve was filed as active; the % refers to the signal ratio)
In short: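 Beta-lactamase reporter readout: fluorescence of LiveBLAzer B/G FRET substrate after 2 h at room temperature, following 16 h compound treatment of ER-beta-UAS-bla HEK293T cells at 37C in 2% charcoal-stripped FBS medium.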

[9] = target: Estrogen receptor beta (Homo sapiens) (UniProt Q92731); assay: qHTS assay to identify small molecule antagonists of the estrogen receptor beta (ER-beta) signaling pathway (AID 1259378; active = well fitted inhibition curve with a large enough effect in the signal ratio in the repeat runs, not every such curve was filed as active; the % refers to the signal ratio)
In short: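 ER-beta-UAS-bla HEK293T cells in 2% charcoal-stripped FBS medium treated with compound plus 1nM final 17-beta-estradiol for 16 hr at 37C. Beta-lactamase reporter read by FRET substrate fluorescence after 2 hours at room temperature.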

[10] = qHTS assay to identify small molecule agonists of the androgen receptor (AR) signaling pathway in the presence of an antagonist - cell viability counter screen (AID 1259379);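 also: MDA-kb2 human breast cancer cells carrying an MMTV luciferase reporter; series mostly up to about 92 µM; nearly all actives have a fitted effect of over 25% in size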
In short: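 Counter screen for cell viability run in parallel with the AR agonist-mode luciferase assay. MDA-kb2 cells were co-treated with nilutamide (3.0uM final) and compounds, then incubated 16 hr at 37C, and CellTiter-Fluor fluorescence was measured.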

[11] = qHTS assay to identify small molecule agonists or antagonists of the thyroid stimulating hormone receptor (TSHR) signaling pathway - wild type cell line counter screen (AID 1259384; calls by dose curve)
In short: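 Wild-type Hek293 cells, 800/well, 18 h at 37C, then compound with Ro20-1724 for 30 min RT. cAMP by HTRF (cAMP-d2/anti-cAMP cryptate), 1 h RT, fluorescence read. 15 concentrations, triplicates.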

[12] = target: Thyrotropin receptor (Homo sapiens) (UniProt P16473); assay: qHTS assay to identify small molecule antagonists of the thyroid stimulating hormone receptor (TSHR) signaling pathway (AID 1259385; calls by dose curve; also: nearly all actives have a fitted effect of over 20% in size)
In short: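 TSHR-HEK293 cells (800/well) plated 18 h, then compounds with Ro20-1724 and TSH at 1.5 ng/mL final, 30 min at room temperature. cAMP quantified by HTRF (cAMP-d2/anti-cAMP-cryptate, 1 h); 15 concentrations in triplicate.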

[13] = qHTS assay to identify small molecule agonists of the estrogen receptor alpha (ER-alpha) signaling pathway in the presence of an antagonist - cell viability counter screen (AID 1259386);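 also: series mostly up to about 92 µM; cells exposed to compounds for 22 h at 37 °C before the viability read; nearly all actives have a fitted effect of over 30% in size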
In short: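 Steps: 5-day stripped-FBS culture; seed and incubate 24hr; add ICI-182,780 (10.0nM final); pin 15-point compound titration; incubate 22hr at 37C; add CellTiter-Fluor at 21hr; read fluorescence.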

[14] = target: Progesterone receptor (Homo sapiens) (UniProt P06401); assay: qHTS assay to identify small molecule agonists of the progesterone receptor (PR) signaling pathway (AID 1346784; calls by dose curve; also: nearly all actives have a fitted effect of over 30% in size)
In short: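 HEK 293T PR-UAS-bla reporter cells, 2% charcoal-stripped FBS; 6 hr settle at 37C/5% CO2, compound (DMSO) 16 hr, LiveBLAzer B/G FRET substrate 2 hr RT, fluorescence intensity read.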

[15] = qHTS assay to identify small molecule agonists of the estrogen receptor beta (ER-beta) signaling pathway - cell viability counter screen (AID 1259380); also: nearly all actives have a fitted effect of over 30% in size
In short: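 In this qHTS counter screen, HEK293T cells carrying an ER-beta/UAS beta-lactamase reporter, grown in 2% charcoal-stripped FBS, received compound for 16 hr; ATP-based CellTiter-Glo luminescence was then read after 30 min at room temperature.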

[16] = qHTS assay to identify small molecule antagonists of the estrogen receptor beta (ER-beta) signaling pathway - cell viability counter screen (AID 1259382); also: series mostly up to about 92 µM; nearly all actives have a fitted effect of over 55% in size
In short: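 HEK293T ER-beta-UAS-bla, 2% charcoal-stripped FBS; compounds + 1nM E2 16 hr 37C; CellTiter-Glo luminescence, 30 min RT.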

[17] = target: Estrogen receptor (Homo sapiens) (UniProt P03372); assay: qHTS assay to identify small molecule antagonists of the estrogen receptor alpha (ER-alpha) signaling pathway using the BG1 cell line in the presence of 0.1 nM 17-beta-estradiol (AID 1259244); also: nearly all actives have a fitted effect of over 50% in size
In short: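 Seeding of stripped-serum-adapted VM7Luc4E2 cells, 24 h attachment, compound transfer, then 0.1 nM final 17beta-estradiol; after 22 h incubation, ONE-Glo reagent and luminescence reading.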

[18] = qHTS assay to identify small molecule phospholipidosis (PLD) inducers (AID 1259344; active = well fitted curve in the direction sought with a large enough effect; an effect the other way counts as inactive or inconclusive)
In short: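 Image-based: LipidTOX Red pit count/intensity per well and per cell; HepG2, 24 h compound at 37 C, PFA fixation, Hoechst counterstain.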

[19] = target: Estrogen receptor (Homo sapiens) (UniProt P03372); assay: qHTS assay to identify small molecule agonists of the estrogen receptor alpha (ER-alpha) signaling pathway in the presence of an antagonist (AID 1259383; calls by dose curve; also: nearly all actives have a fitted effect of over 15% in size; also: potency is read from the fitted curve at half-maximal effect; as to activation: top concentration of the series differs between compounds)
In short: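 ER-alpha agonism measured under antagonist challenge: 10.0nM ICI-182,780 (final) plus compound, 15 concentrations, 22hr, VM7Luc4E2 ERE-luciferase cells. Read by luminescence.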

[20] = target: Androgen receptor (Homo sapiens) (UniProt P10275); assay: qHTS assay to identify small molecule agonists of the androgen receptor (AR) signaling pathway in the presence of an antagonist (AID 1259381; calls by dose curve; also: nearly all actives have a fitted effect of over 15% in size)
In short: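 AR antagonist background: nilutamide 3.0uM final. Cell line: MDA-kb2, MMTV-driven luciferase, responsive to both AR and GR. Exposure 16hr, 37C, no CO2; ONE-Glo luminescence.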

Measured: Potency

Chain of Androgen receptor (Homo sapiens) (P10275 whole entry, looked up): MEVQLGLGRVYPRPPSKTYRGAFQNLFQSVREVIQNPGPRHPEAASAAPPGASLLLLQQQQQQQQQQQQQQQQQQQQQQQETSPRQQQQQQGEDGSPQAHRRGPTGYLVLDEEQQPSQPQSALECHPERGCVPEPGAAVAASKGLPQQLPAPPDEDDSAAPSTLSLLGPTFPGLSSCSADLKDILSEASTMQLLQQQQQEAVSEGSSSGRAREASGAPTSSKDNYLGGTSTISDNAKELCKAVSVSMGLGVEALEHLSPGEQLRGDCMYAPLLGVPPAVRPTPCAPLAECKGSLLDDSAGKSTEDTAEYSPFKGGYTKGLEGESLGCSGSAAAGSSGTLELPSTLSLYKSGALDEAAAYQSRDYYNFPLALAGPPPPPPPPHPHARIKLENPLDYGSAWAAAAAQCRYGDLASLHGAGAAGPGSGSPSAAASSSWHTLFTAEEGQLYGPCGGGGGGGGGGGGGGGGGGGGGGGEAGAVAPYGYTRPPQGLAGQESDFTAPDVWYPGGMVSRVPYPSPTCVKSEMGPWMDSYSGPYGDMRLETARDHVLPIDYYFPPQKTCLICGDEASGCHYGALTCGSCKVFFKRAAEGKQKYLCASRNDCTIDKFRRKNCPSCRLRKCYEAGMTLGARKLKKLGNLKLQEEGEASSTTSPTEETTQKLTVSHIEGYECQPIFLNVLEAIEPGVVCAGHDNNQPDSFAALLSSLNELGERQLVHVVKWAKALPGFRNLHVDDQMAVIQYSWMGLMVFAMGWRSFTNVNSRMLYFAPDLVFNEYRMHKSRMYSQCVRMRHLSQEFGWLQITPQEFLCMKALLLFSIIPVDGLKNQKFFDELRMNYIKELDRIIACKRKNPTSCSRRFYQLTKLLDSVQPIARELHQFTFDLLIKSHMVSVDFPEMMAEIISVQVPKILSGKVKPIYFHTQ
Chain of Thyrotropin receptor (Homo sapiens) (P16473 whole entry, looked up): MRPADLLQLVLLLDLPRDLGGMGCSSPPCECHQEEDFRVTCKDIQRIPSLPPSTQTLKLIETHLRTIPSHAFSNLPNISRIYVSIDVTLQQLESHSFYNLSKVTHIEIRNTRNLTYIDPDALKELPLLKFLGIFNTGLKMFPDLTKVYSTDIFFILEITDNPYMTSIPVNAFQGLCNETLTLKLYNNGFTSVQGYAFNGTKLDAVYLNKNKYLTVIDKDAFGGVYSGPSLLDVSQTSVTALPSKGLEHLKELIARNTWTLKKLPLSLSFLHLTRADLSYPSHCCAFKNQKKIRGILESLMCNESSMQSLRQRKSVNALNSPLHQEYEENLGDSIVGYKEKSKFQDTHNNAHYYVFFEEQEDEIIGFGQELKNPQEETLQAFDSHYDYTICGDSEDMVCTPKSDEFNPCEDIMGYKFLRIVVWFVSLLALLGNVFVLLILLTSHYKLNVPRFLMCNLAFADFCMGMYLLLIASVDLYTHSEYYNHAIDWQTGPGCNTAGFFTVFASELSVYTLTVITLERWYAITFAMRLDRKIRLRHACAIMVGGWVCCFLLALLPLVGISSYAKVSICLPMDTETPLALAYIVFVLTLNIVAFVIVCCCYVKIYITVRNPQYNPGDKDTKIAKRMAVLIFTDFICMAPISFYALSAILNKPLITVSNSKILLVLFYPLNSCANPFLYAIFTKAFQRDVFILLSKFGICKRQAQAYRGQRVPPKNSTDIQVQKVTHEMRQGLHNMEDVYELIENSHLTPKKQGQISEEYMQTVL
Chain of Estrogen receptor (Homo sapiens) (P03372 whole entry, looked up): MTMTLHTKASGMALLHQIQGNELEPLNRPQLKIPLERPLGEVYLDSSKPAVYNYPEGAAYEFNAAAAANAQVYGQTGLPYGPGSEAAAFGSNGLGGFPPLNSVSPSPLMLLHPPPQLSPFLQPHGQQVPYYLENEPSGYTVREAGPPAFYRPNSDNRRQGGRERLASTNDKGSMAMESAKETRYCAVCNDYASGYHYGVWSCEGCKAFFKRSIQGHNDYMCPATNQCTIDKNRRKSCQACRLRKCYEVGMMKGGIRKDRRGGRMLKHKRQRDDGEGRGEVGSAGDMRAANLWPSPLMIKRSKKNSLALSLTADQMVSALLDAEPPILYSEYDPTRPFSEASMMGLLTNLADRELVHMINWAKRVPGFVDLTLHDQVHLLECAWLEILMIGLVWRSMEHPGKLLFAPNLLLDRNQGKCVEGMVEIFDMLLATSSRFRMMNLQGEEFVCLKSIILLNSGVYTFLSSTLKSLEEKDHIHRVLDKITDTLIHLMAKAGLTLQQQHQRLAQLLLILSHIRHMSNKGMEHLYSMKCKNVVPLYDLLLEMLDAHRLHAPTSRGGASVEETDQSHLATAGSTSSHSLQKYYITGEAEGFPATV
Chain of Progesterone receptor (Homo sapiens) (P06401 whole entry, looked up): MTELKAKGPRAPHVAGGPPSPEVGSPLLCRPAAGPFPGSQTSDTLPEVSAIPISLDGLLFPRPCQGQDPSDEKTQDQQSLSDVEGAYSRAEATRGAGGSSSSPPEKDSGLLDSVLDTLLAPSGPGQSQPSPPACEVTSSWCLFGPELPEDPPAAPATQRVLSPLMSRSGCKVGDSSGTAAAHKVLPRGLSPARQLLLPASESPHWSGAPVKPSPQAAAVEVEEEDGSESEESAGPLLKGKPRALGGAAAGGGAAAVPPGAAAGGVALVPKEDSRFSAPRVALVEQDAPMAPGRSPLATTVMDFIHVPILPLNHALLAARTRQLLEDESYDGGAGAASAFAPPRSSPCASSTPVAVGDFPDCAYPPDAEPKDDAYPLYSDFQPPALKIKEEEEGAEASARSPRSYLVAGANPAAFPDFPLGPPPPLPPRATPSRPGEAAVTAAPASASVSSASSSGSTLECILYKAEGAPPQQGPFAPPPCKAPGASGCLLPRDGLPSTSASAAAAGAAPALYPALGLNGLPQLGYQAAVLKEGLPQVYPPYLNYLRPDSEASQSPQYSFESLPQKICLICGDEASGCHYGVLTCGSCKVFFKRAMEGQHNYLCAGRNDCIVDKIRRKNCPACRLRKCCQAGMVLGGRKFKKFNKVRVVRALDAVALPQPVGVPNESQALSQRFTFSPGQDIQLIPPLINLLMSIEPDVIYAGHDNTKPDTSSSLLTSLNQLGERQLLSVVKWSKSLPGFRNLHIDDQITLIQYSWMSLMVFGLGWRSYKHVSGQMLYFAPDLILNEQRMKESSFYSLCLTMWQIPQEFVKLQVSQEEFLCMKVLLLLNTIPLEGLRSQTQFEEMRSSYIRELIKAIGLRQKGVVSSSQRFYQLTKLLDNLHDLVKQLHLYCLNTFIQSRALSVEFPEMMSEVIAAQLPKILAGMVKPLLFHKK
Chain of Estrogen receptor beta (Homo sapiens) (Q92731 whole entry, looked up): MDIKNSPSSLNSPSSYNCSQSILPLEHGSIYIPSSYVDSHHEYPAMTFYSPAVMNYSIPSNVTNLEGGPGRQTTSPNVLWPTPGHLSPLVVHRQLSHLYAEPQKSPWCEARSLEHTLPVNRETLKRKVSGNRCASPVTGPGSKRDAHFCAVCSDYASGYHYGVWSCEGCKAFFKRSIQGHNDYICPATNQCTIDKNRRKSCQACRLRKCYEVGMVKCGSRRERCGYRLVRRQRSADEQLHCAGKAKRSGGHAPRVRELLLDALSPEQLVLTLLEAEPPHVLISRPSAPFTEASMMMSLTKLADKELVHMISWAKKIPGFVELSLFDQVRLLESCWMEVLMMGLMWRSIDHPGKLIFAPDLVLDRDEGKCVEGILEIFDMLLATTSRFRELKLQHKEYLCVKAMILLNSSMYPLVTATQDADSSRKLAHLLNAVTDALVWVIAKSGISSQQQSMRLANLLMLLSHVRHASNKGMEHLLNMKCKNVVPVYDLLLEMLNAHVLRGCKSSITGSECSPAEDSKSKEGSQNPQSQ

CC(C)(C)OOC(C)(C)CCC(C)(C)OOC(C)(C)C
inactive: [1] | [2] | [3] | [4] | [5] | [6] | [7] | [8] | [9] | [10] | [11] | [12] | [13] | [14]

C=CCc1ccc(OC(=O)Cc2ccccc2)c(OC)c1
inactive: [1] | [2] | [3] | [4] | [5] | [6] | [7] | [8] | [9] | [10] | [15] | [11] | [13]

CCOC(C(=O)OCCN(C)C)(c1ccccc1)c1ccccc1
inactive: [1] | [2] | [3] | [4] | [6] | [7] | [10] | [16] | [11] | [12] | [13]

CC(Oc1cccc(Cl)c1)C(=O)O (stereo unspecified)
inactive: [1] | [2] | [3] | [6] | [9] | [10] | [15] | [11] | [12] | [13] | [14]

CCOC(=O)NC(O)C(Cl)(Cl)Cl (stereo unspecified)
inactive: [17] | [18] | [2] | [5] | [6] | [7] | [10] | [15] | [16] | [19] | [11] | [12] | [13]

CC(CC(C(N)=O)(c1ccccc1)c1ccccc1)N(C)C (stereo unspecified)
inactive: [1] | [2] | [3] | [6] | [10] | [20] | [16] | [11] | [12] | [13] | [14]

Cc1ccccc1
inactive: [1] | [2] | [3] | [4] | [5] | [6] | [7] | [8] | [9] | [10] | [15] | [11] | [12] | [13] | [14]

C=CCOC(=O)C(C)(C)OC(=O)c1cc(-n2c(=O)cc(C(F)(F)F)n(C)c2=O)ccc1Cl
inactive: [1] | [2] | [3] | [4] | [5] | [6] | [7] | [8] | [9] | [10] | [16] | [19] | [13]

CC(C)[C@@H](C(=O)O[C@@H](C#N)c1cccc(Oc2ccccc2)c1)c1ccc(Cl)cc1
inactive: [1] | [2] | [3] | [4] | [5] | [6] | [8] | [10] | [15] | [16] | [11] | [12] | [13]

O=S(=O)(c1ccccc1)c1ccccc1
inactive: [1] | [2] | [3] | [4] | [6] | [7] | [8] | [9] | [10] | [16] | [11] | [12] | [13] | [14]

NP(N)(=O)NC(=O)c1ccc(F)cc1
inactive: [17] | [18] | [2] | [3] | [4] | [5] | [6] | [7] | [8] | [9] | [10] | [20] | [16] | [19] | [11] | [12] | [13] | [14]

N#CC1(N=NC2(C#N)CCCCC2)CCCCC1
active: [7] 21.7 µM
inactive: [1] | [2] | [4] | [5] | [6] | [10] | [15] | [16] | [11] | [12] | [13]

C[N+](C)(C)CC1CO1 (stereo unspecified)
inactive: [17] | [2] | [3] | [4] | [5] | [6] | [7] | [8] | [9] | [10] | [15] | [20] | [16] | [19] | [11] | [12] | [13] | [14]

CN1C(=O)CN=C(c2ccccc2)c2cc([N+](=O)[O-])ccc21
inactive: [17] | [18] | [2] | [3] | [4] | [6] | [7] | [10] | [15] | [20] | [19] | [11] | [12] | [13]

Nc1cc(Cl)cc(C(=O)O)c1Cl
inactive: [1] | [2] | [3] | [5] | [6] | [7] | [8] | [9] | [10] | [16] | [13] | [14]

CCC1(C2=NCCN2)Cc2ccccc2O1 (stereo unspecified)
inactive: [17] | [18] | [2] | [3] | [5] | [6] | [7] | [10] | [15] | [20] | [16] | [11] | [12] | [13] | [14]
active: [19] 3.35 µM

O=C(O)c1cc(Cl)ccc1Cl
inactive: [1] | [2] | [3] | [4] | [5] | [6] | [7] | [8] | [9] | [10] | [15] | [16] | [13] | [14]

CC1(C)CC(=O)CC(C)(C)N1[O]
inactive: [1] | [2] | [3] | [4] | [5] | [6] | [7] | [8] | [9] | [10] | [16] | [11] | [13] | [14]
